According to the supplement of paper PMC10849652:
Of roughly 8,800 targets only a part is listed; those with a hit were picked by preference. About 0.5% of all pairs of compound and target were hits.

Legend:
Experiment in all cases: log2 fold change, soluble protein after heating vs DMSO (PISA); higher = thermal stabilisation; K562 lysate, 10 uM; active = over 0.2 and 3.5 SD of the protein, either way, in both replicates (recomputed)
ibrutinib = compound: C=CC(=O)N1CCC[C@@H](n2nc(-c3ccc(Oc4ccccc4)cc3)c3c(N)ncnc32)C1 [ibrutinib]
Outline: (§1)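 Thermal stability, expressed as log-two fold change relative to solvent controls, is given from duplicates. Crude K562 extract in PBS pH 7.4 with 1 mM MgCl2, at 1 mg/mL protein, was treated with 10 μM compound for 30 min and heated in aliquots for 3 min across 48°C-58°C. After pooling, adjustment to 0.5% NP-40 at 4°C and centrifugation at 21,000xg for 90 min, supernatant protein was measured by TMTpro 16plex LC-MS/MS with channel sums equalised.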

[1] = compound: CC(=O)c1cnc2ccc(-c3cc(Cl)c(O)c(Cl)c3)nc2c1N[C@H]1CC[C@H](CN(C)C)CC1
Outline: as §1

ralimetinib = compound: CC(C)(C)Cn1c(N)nc2ccc(-c3[nH]c(C(C)(C)C)nc3-c3ccc(F)cc3)nc21 [ralimetinib]
Outline: as §1

[2] = compound: CC(C)(O)CC(=O)NCCn1ccc2ncnc(Nc3ccc(Oc4cccc(C(F)(F)F)c4)c(Cl)c3)c21
Outline: as §1

[3] = compound: CC(C)C1=C2N=C(C=C(N2N=C1)NCC3=CC=CC=C3)NCCCCCCN
Outline: as §1

[4] = compound: CC1=C(C(CC(=O)N1)C2=CC=C(C=C2)C(F)(F)F)C(=O)NC3=C(C=C4C(=C3)C=NN4)F
Outline: as §1

[5] = compound: CC1=C(C2=C(C=C1)C(=O)C3=CC=CC=C3N2CCCN)C
Outline: as §1

[6] = compound: CC1=C(C=C(C=C1)NC(=O)C2=CC(=CC=C2)C(C)(C)C#N)NC3=CC4=C(C=C3)N=CN(C4=O)C
Outline: as §1

[7] = compound: CC1=C(C=C(C=C1)NC(=O)C2=CC(=CC=C2)N(C)C)NC(=O)C3=CC=C(C=C3)O
Outline: as §1

[8] = compound: CC1=CC=C(C=C1)SC2=C3C=C(SC3=CN=C2)C(=O)N
Outline: as §1

vemurafenib = compound: CCCS(=O)(=O)Nc1ccc(F)c(C(=O)c2c[nH]c3ncc(-c4ccc(Cl)cc4)cc23)c1F [vemurafenib]
Outline: as §1

[9] = compound: CCCS(=O)(=O)Nc1ccc(F)c(C(=O)c2c[nH]c3ncc(Cl)cc23)c1F
Outline: as §1

barasertib = compound: CCN(CCCOc1ccc2c(Nc3cc(CC(=O)Nc4cccc(F)c4)[nH]n3)ncnc2c1)CCOP(=O)(O)O [barasertib]
Outline: as §1

[10] = compound: CC[C@@H]1C(=O)N(C)c2cnc(Nc3ccc(C(=O)NC4CCN(C)CC4)cc3OC)nc2N1C1CCCC1
Outline: as §1

volasertib = compound: CC[C@@H]1C(=O)N(C)c2cnc(Nc3ccc(C(=O)N[C@H]4CC[C@H](N5CCN(CC6CC6)CC5)CC4)cc3OC)nc2N1C(C)C [volasertib]
Outline: as §1

[11] = compound: CCn1c(C(=O)N(C2CC2)C2CC2)cc2c3c(ncn3C)c(Nc3cc(C)n(C)n3)nc21
Outline: as §1

[12] = compound: CCn1cc(-c2ccnc3[nH]c(-c4cccc(CN(C)C)c4)cc23)c(-c2ccc(NC(=O)N(C)C)cc2)n1
Outline: as §1

[13] = compound: CN1CCC(CNc2ccc3ncc(-c4cccc(OC(F)(F)F)c4)n3n2)CC1
Outline: as §1

saracatinib = compound: CN1CCN(CCOc2cc(OC3CCOCC3)c3c(Nc4c(Cl)ccc5c4OCO5)ncnc3c2)CC1 [saracatinib]
Outline: as §1

sotrastaurin = compound: CN1CCN(c2nc(C3=C(c4c[nH]c5ccccc45)C(=O)NC3=O)c3ccccc3n2)CC1 [sotrastaurin]
Outline: as §1

Measured: log2 fold change

APOBEC3C (UniProt Q9NRW3)
UniProt Q9NRW3, sequence (Q9NRW3 whole entry, looked up): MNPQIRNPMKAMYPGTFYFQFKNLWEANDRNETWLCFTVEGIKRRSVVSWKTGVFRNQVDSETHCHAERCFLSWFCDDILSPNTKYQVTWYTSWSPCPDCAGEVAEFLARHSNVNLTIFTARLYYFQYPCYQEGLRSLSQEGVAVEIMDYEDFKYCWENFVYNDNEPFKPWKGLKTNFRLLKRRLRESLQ
inactive: ibrutinib -0.024 | [1] -0.047 | ralimetinib 0.005 | [2] -0.051 | [3] -0.01 | [4] 0 | [5] -0.025 | [6] 0.046 | [7] 0.019 | [8] -0.01 | vemurafenib -0.027 | [9] 0.021 | barasertib -0.006 | [10] 0.075 | volasertib -0.014 | [11] -0.081 | [12] -0.038 | [13] 0.034 | saracatinib 0.018 | sotrastaurin 0.114

ACADM isoform 2 (UniProt P11310)
UniProt P11310, sequence (P11310 whole entry, looked up): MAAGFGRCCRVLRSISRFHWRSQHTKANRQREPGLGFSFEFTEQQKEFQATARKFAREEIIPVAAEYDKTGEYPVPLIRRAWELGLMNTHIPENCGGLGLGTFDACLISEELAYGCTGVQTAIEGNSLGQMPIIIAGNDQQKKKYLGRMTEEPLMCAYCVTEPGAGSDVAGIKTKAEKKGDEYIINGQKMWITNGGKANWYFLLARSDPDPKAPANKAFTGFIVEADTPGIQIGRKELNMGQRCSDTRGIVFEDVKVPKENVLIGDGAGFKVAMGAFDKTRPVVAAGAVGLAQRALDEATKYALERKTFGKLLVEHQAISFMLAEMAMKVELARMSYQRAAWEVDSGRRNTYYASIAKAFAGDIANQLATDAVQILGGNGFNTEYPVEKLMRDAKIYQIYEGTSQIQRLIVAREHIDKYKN
active: [3] 0.396 | sotrastaurin 0.67
inactive: ibrutinib 0.151 | [1] 0.026 | ralimetinib -0.015 | [2] -0.047 | [4] -0.041 | [5] -0.004 | [6] -0.055 | [7] -0.019 | [8] 0.046 | vemurafenib 0.02 | [9] -0.011 | barasertib 0.069 | [10] 0.001 | volasertib -0.062 | [11] -0.051 | [12] -0.031 | [13] -0.046 | saracatinib -0.023

AIMP1 isoform 2 (UniProt Q12904)
UniProt Q12904, sequence (Q12904 whole entry, looked up): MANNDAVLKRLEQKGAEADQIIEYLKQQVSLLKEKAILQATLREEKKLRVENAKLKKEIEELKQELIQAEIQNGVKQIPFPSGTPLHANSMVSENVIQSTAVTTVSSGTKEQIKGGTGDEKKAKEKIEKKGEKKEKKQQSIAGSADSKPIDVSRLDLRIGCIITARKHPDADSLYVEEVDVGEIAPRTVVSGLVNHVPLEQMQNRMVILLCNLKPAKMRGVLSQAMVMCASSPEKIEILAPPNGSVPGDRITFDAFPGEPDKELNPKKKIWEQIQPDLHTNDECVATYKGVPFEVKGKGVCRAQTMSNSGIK
inactive: ibrutinib 0.009 | [1] 0.012 | ralimetinib 0.026 | [2] 0.018 | [3] 0.022 | [4] -0.026 | [5] 0.005 | [6] -0.014 | [7] -0.006 | [8] 0.006 | vemurafenib 0.001 | [9] 0.018 | barasertib 0.015 | [10] -0.036 | volasertib -0.057 | [11] 0.025 | [12] -0.024 | [13] -0.081 | saracatinib 0.023 | sotrastaurin -0.001

ARGLU1 (UniProt Q9NWB6)
UniProt Q9NWB6, sequence (Q9NWB6 whole entry, looked up): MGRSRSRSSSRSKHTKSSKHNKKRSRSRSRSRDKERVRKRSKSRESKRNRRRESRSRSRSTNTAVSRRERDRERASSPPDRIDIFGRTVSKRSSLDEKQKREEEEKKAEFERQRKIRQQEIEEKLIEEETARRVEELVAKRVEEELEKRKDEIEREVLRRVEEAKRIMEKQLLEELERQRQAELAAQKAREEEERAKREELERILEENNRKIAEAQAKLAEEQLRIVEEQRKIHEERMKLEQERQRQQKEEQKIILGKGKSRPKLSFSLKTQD
inactive: ibrutinib 0.027 | [1] -0.034 | ralimetinib -0.027 | [2] 0.015 | [3] 0.005 | [4] -0.008 | [5] 0.026 | [6] -0.027 | [7] -0.022 | [8] 0.019 | vemurafenib -0.013 | [9] 0.027 | barasertib -0.043 | [10] 0.001 | volasertib 0.027 | [11] -0.035 | [12] 0.073 | [13] -0.02 | saracatinib 0.047 | sotrastaurin -0.019

ASNS (UniProt P08243)
UniProt P08243, sequence (P08243 whole entry, looked up): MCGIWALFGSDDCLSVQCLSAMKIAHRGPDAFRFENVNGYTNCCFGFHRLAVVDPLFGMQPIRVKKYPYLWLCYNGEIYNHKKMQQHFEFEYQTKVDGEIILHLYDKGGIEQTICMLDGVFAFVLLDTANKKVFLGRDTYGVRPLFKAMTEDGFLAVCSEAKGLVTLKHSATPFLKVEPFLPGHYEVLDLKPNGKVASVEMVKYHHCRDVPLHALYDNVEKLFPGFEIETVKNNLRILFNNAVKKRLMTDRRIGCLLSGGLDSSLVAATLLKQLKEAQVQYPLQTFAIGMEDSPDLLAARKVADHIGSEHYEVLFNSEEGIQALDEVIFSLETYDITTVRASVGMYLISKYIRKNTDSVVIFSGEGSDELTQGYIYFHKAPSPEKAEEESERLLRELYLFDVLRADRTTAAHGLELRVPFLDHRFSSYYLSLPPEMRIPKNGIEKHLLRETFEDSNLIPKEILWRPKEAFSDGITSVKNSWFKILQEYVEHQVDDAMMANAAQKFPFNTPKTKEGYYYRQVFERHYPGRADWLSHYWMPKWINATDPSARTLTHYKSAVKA
inactive: ibrutinib 0.012 | [1] 0.015 | ralimetinib -0.014 | [2] 0.012 | [3] 0.052 | [4] -0.017 | [5] 0.04 | [6] 0.016 | [7] 0.014 | [8] 0.047 | vemurafenib -0.002 | [9] -0.002 | barasertib 0.025 | [10] -0.056 | volasertib -0.047 | [11] 0.005 | [12] 0.031 | [13] -0.03 | saracatinib 0.022 | sotrastaurin 0.014

ALDH1L2 (UniProt Q3SY69)
inactive: ibrutinib 0.033 | [1] 0.034 | ralimetinib 0.024 | [2] -0.038 | [3] 0.006 | [4] 0.029 | [5] -0.022 | [6] -0.028 | [7] -0.006 | [8] 0.016 | vemurafenib -0.084 | [9] -0.026 | barasertib 0.002 | [10] -0.006 | volasertib -0.045 | [11] 0.007 | [12] -0.089 | [13] -0.014 | saracatinib -0.002 | sotrastaurin 0.013

ARHGAP21 (UniProt Q5T5U3)
inactive: ibrutinib 0.016 | [1] 0.047 | ralimetinib 0.017 | [2] -0.047 | [3] 0.022 | [4] 0.077 | [5] -0.053 | [6] 0.062 | [7] 0.052 | [8] -0.015 | vemurafenib 0.107 | [9] 0.073 | barasertib 0.061 | [10] -0.01 | volasertib -0.027 | [11] 0.037 | [12] 0.043 | [13] -0.202 | saracatinib 0.034 | sotrastaurin 0.023

ARMCX3 (UniProt Q9UH62)
UniProt Q9UH62, sequence (Q9UH62 whole entry, looked up): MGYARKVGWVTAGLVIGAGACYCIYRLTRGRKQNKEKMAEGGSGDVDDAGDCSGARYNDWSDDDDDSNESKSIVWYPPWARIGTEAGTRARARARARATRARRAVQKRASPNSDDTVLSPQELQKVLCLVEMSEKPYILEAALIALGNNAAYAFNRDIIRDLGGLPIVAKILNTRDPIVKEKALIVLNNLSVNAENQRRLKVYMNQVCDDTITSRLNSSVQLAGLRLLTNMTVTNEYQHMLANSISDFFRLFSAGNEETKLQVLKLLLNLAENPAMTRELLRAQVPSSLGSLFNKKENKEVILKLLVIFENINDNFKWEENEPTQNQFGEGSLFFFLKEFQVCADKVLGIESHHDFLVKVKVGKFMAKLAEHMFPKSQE
inactive: ibrutinib -0.073 | [1] -0.027 | ralimetinib 0.006 | [2] 0.013 | [3] -0.042 | [4] -0.053 | [5] -0.029 | [6] 0.004 | [7] 0.039 | [8] 0 | vemurafenib -0.024 | [9] 0.027 | barasertib 0.102 | [10] -0.033 | volasertib -0.045 | [11] 0.021 | [12] -0.01 | [13] -0.049 | saracatinib 0.012 | sotrastaurin 0.016

ANXA1 (UniProt P04083)
UniProt P04083, sequence (P04083 whole entry, looked up): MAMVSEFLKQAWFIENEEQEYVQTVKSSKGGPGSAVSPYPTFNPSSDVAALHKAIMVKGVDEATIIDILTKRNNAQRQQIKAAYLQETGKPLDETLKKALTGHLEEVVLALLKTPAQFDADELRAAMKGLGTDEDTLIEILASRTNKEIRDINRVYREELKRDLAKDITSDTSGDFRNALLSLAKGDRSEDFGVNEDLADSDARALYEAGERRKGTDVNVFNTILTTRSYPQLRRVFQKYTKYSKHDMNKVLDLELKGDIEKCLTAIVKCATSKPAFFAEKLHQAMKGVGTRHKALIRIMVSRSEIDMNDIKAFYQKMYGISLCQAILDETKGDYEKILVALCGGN
inactive: ibrutinib -0.001 | [1] 0.007 | ralimetinib -0.003 | [2] 0.007 | [3] 0.005 | [4] -0.01 | [5] 0.03 | [6] -0.024 | [7] 0.025 | [8] -0.003 | vemurafenib -0.007 | [9] -0.027 | barasertib -0.038 | [10] -0.022 | volasertib -0.011 | [11] 0.008 | [12] 0.028 | [13] 0.049 | saracatinib -0.019 | sotrastaurin 0.017

ARL8A (UniProt Q96BM9)
UniProt Q96BM9, sequence (Q96BM9 whole entry, looked up): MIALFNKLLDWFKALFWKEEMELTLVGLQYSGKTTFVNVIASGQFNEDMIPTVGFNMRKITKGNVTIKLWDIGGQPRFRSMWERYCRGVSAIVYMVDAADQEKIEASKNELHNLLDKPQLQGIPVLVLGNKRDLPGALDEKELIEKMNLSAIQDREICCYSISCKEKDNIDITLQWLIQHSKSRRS
inactive: ibrutinib -0.141 | [1] 0.119 | ralimetinib -0.101 | [2] -0.102 | [3] 0.11 | [4] 0.135 | [5] -0.049 | [6] -0.143 | [7] -0.022 | [8] 0 | vemurafenib -0.029 | [9] -0.26 | barasertib -0.026 | [10] -0.001 | volasertib -0.037 | [11] -0.03 | [13] -0.199 | saracatinib 0.03 | sotrastaurin 0.022
active: [12] 0.558

ALDH5A1 isoform 2 (UniProt P51649)
UniProt P51649, sequence (P51649 whole entry, looked up): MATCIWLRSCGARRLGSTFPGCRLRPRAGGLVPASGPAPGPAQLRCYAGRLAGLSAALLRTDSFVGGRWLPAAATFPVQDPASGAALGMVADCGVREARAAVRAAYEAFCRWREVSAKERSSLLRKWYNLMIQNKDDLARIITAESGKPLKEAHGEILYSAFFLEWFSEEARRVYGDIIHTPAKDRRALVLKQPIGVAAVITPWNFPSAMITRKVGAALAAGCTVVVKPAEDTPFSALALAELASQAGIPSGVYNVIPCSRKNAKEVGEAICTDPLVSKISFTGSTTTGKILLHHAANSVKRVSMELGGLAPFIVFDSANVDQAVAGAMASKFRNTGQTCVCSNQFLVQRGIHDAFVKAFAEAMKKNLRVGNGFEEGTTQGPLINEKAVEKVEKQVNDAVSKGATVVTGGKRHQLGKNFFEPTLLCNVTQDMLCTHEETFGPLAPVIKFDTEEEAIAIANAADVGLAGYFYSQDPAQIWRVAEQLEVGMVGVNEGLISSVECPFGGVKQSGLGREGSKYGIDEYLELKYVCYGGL
inactive: ibrutinib 0.041 | [1] 0.018 | ralimetinib -0.015 | [2] 0.001 | [3] -0.019 | [4] -0.01 | [5] 0.001 | [6] 0.021 | [7] -0.022 | [8] 0.011 | vemurafenib -0.016 | [9] 0.011 | barasertib -0.009 | [10] -0.024 | volasertib -0.001 | [11] 0.031 | [12] 0.004 | [13] 0.008 | saracatinib 0 | sotrastaurin -0.023

AIP (UniProt O00170)
UniProt O00170, sequence (O00170 whole entry, looked up): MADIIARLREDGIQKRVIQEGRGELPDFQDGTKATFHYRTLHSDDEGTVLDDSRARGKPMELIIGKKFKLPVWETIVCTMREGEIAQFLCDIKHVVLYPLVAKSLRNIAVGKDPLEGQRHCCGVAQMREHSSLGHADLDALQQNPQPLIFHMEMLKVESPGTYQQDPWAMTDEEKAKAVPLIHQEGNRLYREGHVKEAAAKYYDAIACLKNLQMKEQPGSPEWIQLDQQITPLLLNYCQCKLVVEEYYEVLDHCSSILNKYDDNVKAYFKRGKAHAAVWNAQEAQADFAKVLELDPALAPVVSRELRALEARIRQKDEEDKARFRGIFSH
inactive: ibrutinib 0.019 | [1] -0.004 | ralimetinib -0.022 | [2] -0.003 | [3] -0.012 | [4] -0.011 | [5] -0.017 | [6] 0.011 | [7] 0 | [8] -0.023 | vemurafenib -0.002 | [9] 0.015 | barasertib -0.004 | [10] 0.017 | volasertib -0.004 | [11] -0.022 | [13] -0.019 | saracatinib -0.015 | sotrastaurin 0.007
active: [12] 0.514

ACIN1 (UniProt E7EQT4)
inactive: ibrutinib 0.049 | [1] -0.033 | ralimetinib 0.123 | [2] -0.052 | [3] 0.028 | [4] -0.017 | [5] -0.052 | [6] 0.094 | [7] -0.03 | [8] -0.002 | vemurafenib -0.057 | [9] 0.026 | barasertib -0.021 | [10] -0.011 | volasertib 0.045 | [11] 0.048 | [12] -0.321 | [13] 0.127 | saracatinib -0.016 | sotrastaurin 0.047

ACAT1 (UniProt P24752)
UniProt P24752, sequence (P24752 whole entry, looked up): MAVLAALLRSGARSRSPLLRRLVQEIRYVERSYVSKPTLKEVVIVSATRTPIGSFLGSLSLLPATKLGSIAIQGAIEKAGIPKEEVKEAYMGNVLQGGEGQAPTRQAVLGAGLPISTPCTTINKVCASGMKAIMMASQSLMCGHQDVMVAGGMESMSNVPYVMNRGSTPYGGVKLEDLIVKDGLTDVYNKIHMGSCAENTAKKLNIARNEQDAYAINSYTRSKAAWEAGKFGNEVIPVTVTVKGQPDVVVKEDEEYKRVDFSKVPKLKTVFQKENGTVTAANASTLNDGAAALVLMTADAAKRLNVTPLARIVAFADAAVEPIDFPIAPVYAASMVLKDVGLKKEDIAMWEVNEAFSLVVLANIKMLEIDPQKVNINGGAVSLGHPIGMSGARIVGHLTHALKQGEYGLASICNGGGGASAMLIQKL
inactive: ibrutinib 0.002 | [1] 0.005 | ralimetinib 0.003 | [2] 0.002 | [3] -0.002 | [4] 0.001 | [5] 0.034 | [6] -0.013 | [7] -0.007 | [8] 0.015 | vemurafenib 0 | [9] -0.016 | barasertib 0.006 | [10] 0.033 | volasertib 0.019 | [11] 0.003 | [12] -0.038 | [13] -0.006 | saracatinib 0.011 | sotrastaurin 0.007

AIMP2 (UniProt Q13155)
UniProt Q13155, sequence (Q13155 whole entry, looked up): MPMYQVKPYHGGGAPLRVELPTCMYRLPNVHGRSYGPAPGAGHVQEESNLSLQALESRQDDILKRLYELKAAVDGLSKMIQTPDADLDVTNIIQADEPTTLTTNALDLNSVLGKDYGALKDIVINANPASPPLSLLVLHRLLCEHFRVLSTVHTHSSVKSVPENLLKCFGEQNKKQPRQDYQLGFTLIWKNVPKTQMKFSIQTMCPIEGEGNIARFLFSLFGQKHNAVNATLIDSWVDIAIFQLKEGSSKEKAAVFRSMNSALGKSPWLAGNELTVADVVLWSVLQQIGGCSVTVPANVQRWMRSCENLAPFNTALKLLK
inactive: ibrutinib 0 | [1] 0.013 | ralimetinib 0.044 | [2] 0.015 | [3] 0.044 | [4] 0.002 | [5] 0.018 | [6] -0.005 | [7] 0.019 | [8] 0.028 | vemurafenib -0.026 | [9] 0.022 | barasertib 0.031 | [10] -0.131 | volasertib -0.063 | [11] -0.019 | [12] -0.008 | [13] -0.079 | saracatinib 0.018 | sotrastaurin 0.015

ABI1 isoform 9 (UniProt Q8IZP0)
UniProt Q8IZP0, sequence (Q8IZP0 whole entry, looked up): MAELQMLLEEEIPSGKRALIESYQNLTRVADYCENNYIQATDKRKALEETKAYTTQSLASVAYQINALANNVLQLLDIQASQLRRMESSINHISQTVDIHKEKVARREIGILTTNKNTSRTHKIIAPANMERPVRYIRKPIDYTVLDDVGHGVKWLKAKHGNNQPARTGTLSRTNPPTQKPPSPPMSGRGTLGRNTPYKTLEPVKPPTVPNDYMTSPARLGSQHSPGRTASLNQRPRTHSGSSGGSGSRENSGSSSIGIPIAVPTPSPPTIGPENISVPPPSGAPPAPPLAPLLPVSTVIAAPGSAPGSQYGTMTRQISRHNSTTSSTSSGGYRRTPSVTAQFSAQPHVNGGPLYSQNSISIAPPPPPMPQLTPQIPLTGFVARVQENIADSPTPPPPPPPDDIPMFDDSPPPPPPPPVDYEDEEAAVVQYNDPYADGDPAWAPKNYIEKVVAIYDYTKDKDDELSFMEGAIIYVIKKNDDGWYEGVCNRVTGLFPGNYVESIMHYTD
inactive: ibrutinib 0.034 | [1] 0.023 | ralimetinib -0.031 | [2] -0.005 | [3] 0.031 | [4] -0.02 | [5] -0.008 | [6] 0.024 | [7] -0.012 | [8] 0.003 | vemurafenib -0.021 | [9] 0.005 | barasertib -0.01 | [10] 0.052 | volasertib -0.038 | [11] -0.001 | [12] -0.116 | [13] 0.217 | saracatinib -0.029 | sotrastaurin -0.019
